“And” between values parts separate entries of the source, which are not always exact repeats. Identical values can stand only once. Records with an inconclusive call do not appear. Values without a mark were called inactive. The source made the active and inactive calls. The call rests on the fitted dose curve; in most records, active means well fitted curve in the direction sought with a large enough effect; inconclusive means small, poorly fitted or top-dose-only effect, or another doubt; inactive means no such curve, though single readings can be large; an effect the other way counts as inactive or inconclusive.

In experiment [1] the target is Cellular tumor antigen p53 (Homo sapiens) (UniProt P04637). Description: Primary qHTS for small molecule compounds that upregulate eGFP-tagged delta133p53alpha (in N-terminal) cells. (AID 2060322). Further: nearly all actives have a fitted effect of over 75% in size. Further: potency means the concentration at half of the fitted maximal effect.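 On activation: series mostly up to about 56 µM; 0% = DMSO vehicle and 100% = reference activator.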 As to conditions: NCI-H358 eGFP-delta133p53alpha fluorescence, 24 h; activation: stronger effect = higher value. The method in brief:
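NCI-H358 cells pre-induced 24 h with 10 ng/ml doxycycline to express N-terminal eGFP-delta133p53alpha, then dosed 24 h at 37C without doxycycline; fixed, Hoechst-stained, GFP intensity by laser scanning cytometry, normalized to DMSO (0%) and 57.5 uM 5-azacytidine (100%).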

Experiment [2] concerns the target Aldehyde dehydrogenase, mitochondrial (Homo sapiens) (UniProt P05091). Description: qHTS for Inhibitors of the Aldehyde Dehydrogenase Family (ALDH2) Primary screen (AID 2061308;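 further: plate controls were vehicle for no effect and reference inhibitor for full effect; nearly all actives have a fitted effect of over 55% in size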). (In general: In qHTS, concentration-response curves come from the screen itself.)
In experiment [3] the target is Retinaldehyde dehydrogenase 3 (Homo sapiens) (UniProt P47895). The experiment in a line: qHTS for Inhibitors of the Aldehyde Dehydrogenase Family (ALDH1A3) Validation screen (AID 2061312). Further: on the % scale 0 is the no-effect control and ±100 the full control effect; nearly all actives have a fitted effect of over 45% in size.
The target is the same in experiment [4]. Description: qHTS for Inhibitors of the Aldehyde Dehydrogenase Family (ALDH1A3) Primary screen (AID 2061315).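 Further: plate controls were DMSO vehicle for no effect and reference inhibitor for full effect.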

Cellular tumor antigen p53 (Homo sapiens), sequence (P04637 whole entry, looked up): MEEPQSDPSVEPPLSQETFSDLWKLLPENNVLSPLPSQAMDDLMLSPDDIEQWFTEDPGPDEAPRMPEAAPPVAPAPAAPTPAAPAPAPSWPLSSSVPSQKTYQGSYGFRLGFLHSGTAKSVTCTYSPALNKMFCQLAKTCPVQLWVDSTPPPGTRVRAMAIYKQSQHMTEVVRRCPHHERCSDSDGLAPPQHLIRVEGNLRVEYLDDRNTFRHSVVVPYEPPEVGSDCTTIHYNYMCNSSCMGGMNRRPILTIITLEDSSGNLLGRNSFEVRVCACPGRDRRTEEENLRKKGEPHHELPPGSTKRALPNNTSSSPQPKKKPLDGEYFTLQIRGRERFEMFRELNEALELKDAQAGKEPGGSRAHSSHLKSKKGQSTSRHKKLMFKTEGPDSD

With `CN[C@H](CNC(=O)N1CCC[C@@H]([C@@H](OCCNC(=O)OC)c2cccc(Cl)c2)C1)C[C@H]1CCCOC1`, the activation in experiment [1] is 11.5%. Further, the Potency result in experiment [2], in experiment [3] and in experiment [4] was “inactive” each time.
As for `CN(C)S(=O)(=O)c1ccc(NC(=S)N2CCC(C(O)(c3ccccc3)c3ccccc3)CC2)cc1`, the activation in experiment [1] is -6.68%. Besides, the Potency entry in experiment [2], in experiment [3] and in experiment [4] was “inactive” in each case.
On to `COc1cc(N2CCOCC2)ccc1NC(=O)c1csc(-c2cccnc2)n1`, for which the activation in experiment [1] is 24.8%. Besides, the Potency result in experiment [2], in experiment [3] and in experiment [4] was “inactive” in each case.
With `O=C(c1ccccn1)c1cnn2c(-c3ccncc3)ccnc12`, the activation in experiment [1] was -7.16%. The Potency result in experiment [2], in experiment [3] and in experiment [4] was “inactive” throughout.
Take `O=[N+]([O-])c1cc(Cl)ccc1S(=O)(=O)N1CCN(Cc2ccccc2)CC1`: the activation in experiment [1] is 0.955%. Also, the Potency result in experiment [2], in experiment [3] and in experiment [4] was “inactive” throughout.
Consider `CC1=C(/C=C/C(C)=C\C=C\C(C)=C/C(=O)O)C(C)(C)CCC1`, for which the activation in experiment [1] was 11.5%. In addition, the Potency entry in experiment [2], in experiment [3] and in experiment [4] was “inactive” in each case.
Consider `CCOC(=O)C(CCc1ccccc1)NC1CCCN2CCCC(C(=O)O)N2C1=O` (stereo unspecified), for which, in experiment [1], the activation is -9.55%. For the same compound, the Potency result in experiment [2], in experiment [3] and in experiment [4] was “inactive” each time.
For the compound `O=S(=O)(NC1CCC(c2cc(F)ccc2F)(S(=O)(=O)c2ccc(Cl)cc2)CC1)C(F)(F)F` (stereo unspecified), the activation in experiment [1] was -16.2%. Moreover, the Potency entry in experiment [2], in experiment [3] and in experiment [4] was “inactive” in each case.
As for `CCOC(=O)C(CCc1ccccc1)NC1CSC(c2cccs2)CN(CC(=O)O)C1=O` (stereo unspecified), in experiment [1], the activation is -0.477%. Further, the Potency entry in experiment [2], in experiment [3] and in experiment [4] was “inactive” in each case.
Take `O=C(CC1NCCC[C@H]1O)Cn1cnc2cc(Br)c(Cl)cc2c1=O` (stereo partly specified): the activation in experiment [1] is 5.25%. Moreover, the Potency result in experiment [2], in experiment [3] and in experiment [4] was “inactive” throughout.
With `O=C(NCC1(c2nc(-c3ccccc3)cs2)CCOCC1)c1cccc(-c2noc(C(F)(F)F)n2)c1`, the activation in experiment [1] was 1.43%. For the same compound, the Potency result in experiment [2], in experiment [3] and in experiment [4] was “inactive” each time.
For the compound `CN(C)CCC(CSc1ccccc1)Nc1ccc(S(=O)(=O)NC(=O)c2ccc(N3CCN(Cc4ccccc4-c4ccc(Cl)cc4)CC3)cc2)cc1[N+](=O)[O-]` (stereo unspecified), the Potency in experiment [1] was 16.9 µM (active). Moreover, the Potency result in experiment [2], in experiment [3] and in experiment [4] was “inactive” in each case.
`CCC(C)n1cc(C)c2c(C(=O)NCc3c(C)cc(C)[nH]c3=O)cc(-c3ccc(N4CCNCC4)nc3)cc21` (stereo unspecified): in experiment [1], the activation is -3.34%. Moreover, the Potency entry in experiment [2], in experiment [3] and in experiment [4] was “inactive” each time.
Take `COc1ccccc1-n1c(SCC(=O)Nc2nc3ccc(C)cc3s2)nc2c(c1=O)SCC2`: the activation in experiment [1] was -11.9%. In addition, the Potency entry in experiment [2], in experiment [3] and in experiment [4] was “inactive” throughout.
As to `CC(C)(C)c1ccc2c(c1)CC[C@H]2NC(=O)Nc1cccc2[nH]ncc12`, in experiment [1], the activation is -6.68%. Moreover, the Potency entry in experiment [2], in experiment [3] and in experiment [4] was “inactive” in each case.
As for `Cc1oc(S(=O)(=O)N2CCCCC2)cc1NC(=O)Nc1ccccc1`, in experiment [1], the activation was 0.955%. The Potency result in experiment [2], in experiment [3] and in experiment [4] was “inactive” each time.
For the compound `CCCCc1c(-c2ccc(OC)cc2)[nH]c2nccnc12`, the activation in experiment [1] is 5.25%. Also, the Potency entry in experiment [2], in experiment [3] and in experiment [4] was “inactive” throughout.
With `O=C(CNC(=O)c1cccc(C(F)(F)F)c1)N[C@@H]1CCN(Cc2ccc(Cl)cc2)C1`, the activation in experiment [1] was -2.86%. In addition, the Potency entry in experiment [2], in experiment [3] and in experiment [4] was “inactive” in each case.
On to `COc1cccc(-c2ccc([C@@H](Oc3cc(-c4ccc(C[C@H](N)C(=O)O)cc4)nc(N)n3)C(F)(F)F)cc2)c1`, for which the activation in experiment [1] was -13.4%. The Potency entry in experiment [2], in experiment [3] and in experiment [4] was “inactive” each time.
Consider `COc1ccc(C(=O)N(CCC(C)C)Cc2nc(C)c(C)n2Cc2ccccc2C)c(OC)c1`, for which the activation in experiment [1] is 11.5%. Also, the Potency result in experiment [2], in experiment [3] and in experiment [4] was “inactive” throughout.
For the compound `Clc1ccccc1CNCC1CCC(CNCc2ccccc2Cl)CC1` (stereo unspecified), the activation in experiment [1] is 29.6%. For the same compound, the Potency result in experiment [2], in experiment [3] and in experiment [4] was “inactive” throughout.
In the case of `CC(Cc1cc2c(c(C(N)=O)c1)N(CCCO)CC2)NCCOc1ccccc1OCC(F)(F)F` (stereo unspecified), in experiment [1], the activation is 5.25%. Also, the Potency result in experiment [2], in experiment [3] and in experiment [4] was “inactive” in each case.
As to `Cc1cc(C(=O)Nc2cccc(C(=O)Nc3cccc(C(F)(F)F)c3)c2)on1`, the activation in experiment [1] is -7.16%. Moreover, the Potency entry in experiment [2], in experiment [3] and in experiment [4] was “inactive” each time.
As to `CC(OC1OCCN(Cc2n[nH]c(=O)[nH]2)C1c1ccc(F)cc1)c1cc(C(F)(F)F)cc(C(F)(F)F)c1` (stereo unspecified), in experiment [1], the activation is 20.5%. Further, the Potency result in experiment [2], in experiment [3] and in experiment [4] was “inactive” throughout.
As for `O=C(N[C@H](Cc1cscn1)C(=O)N[C@@H](CC1CCCCC1)[C@@H](O)[C@@H](O)C1CC1)c1nc2ccccc2[nH]1`, the activation in experiment [1] was 5.25%. The Potency result in experiment [2], in experiment [3] and in experiment [4] was “inactive” each time.
As to `CC(C)C(=O)Oc1ccc(CO)cc1[C@H](CCN(C(C)C)C(C)C)c1ccccc1`, in experiment [1], the activation was 16.6% and 0.955%. The Potency result in experiment [2], in experiment [3] and in experiment [4] was “inactive” each time.
Consider `O=C(NCc1ccc(F)cc1)C(=O)c1c[nH]c2ccccc12`, for which the activation in experiment [1] was 5.73%. For the same compound, the Potency entry in experiment [2], in experiment [3] and in experiment [4] was “inactive” in each case.
For `Cc1ccc(NC(=O)C(C)C)cc1C1CCN(Cc2ccc(Oc3ccc(F)c(F)c3)cc2)CC1`, the activation in experiment [1] was 16.7%. In addition, the Potency result in experiment [2], in experiment [3] and in experiment [4] was “inactive” in each case.
For `Cc1cc(OCCCS(C)(=O)=O)cc(C)c1-c1cccc(COc2ccc3c(c2)OCC3CC(=O)O)c1` (stereo unspecified), the activation in experiment [1] is 6.68%. In addition, the Potency result in experiment [2], in experiment [3] and in experiment [4] was “inactive” in each case.

These data come from PubChem BioAssay (NCATS).
